Potency and affinity values are given separately. Active and inactive are the calls of the source.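 How the source made its calls: active means fitted half-maximal concentration for loss of cell signal no higher than twice the top valid tested concentration; inconclusive means flat curve at 30 to 70% inhibition, or poor fit; inactive means flat within 30%, signal rise, or potency above limit.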
experiment: MDA-MB-231 cell growth inhibition, dose response, cytotoxicity control for RAD54 inhibitor project, CellTiter-Glo luminescence, cherry-pick (AID 651692); details: MDA-MB-231 viability, 24 h; series mostly up to 26 µM;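 further: more negative values mean stronger loss of viable cell signal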

Compound	outcome
CN(C)CCNc1ncnc2sc(-c3ccccc3)cc12	inactive
Cc1cc(N2CCN(C)CC2)nc2ccc(NC(=S)NCCN3CCc4ccccc4C3)cc12	inactive
CCN(CC)CCNc1cccc2sc3ccccc3c(=O)c12	inactive
Cc1ccc(-c2nc(NCCCN(C)C)c3ccccc3n2)cc1	inactive
COc1ccc2nc(C)cc(Nc3ccc(N4CCOCC4)cc3)c2c1	inactive
Cc1c(Cl)ccc(S(=O)(=O)NCCCn2ccnc2)c1Cl	inactive
COc1ccc(CCn2c(=N)c(C(=O)NCCN3CCOCC3)cc3c(=O)n4cccc(C)c4nc32)cc1OC	inactive
CCCN1CCN(C(=S)Nc2ccc3nc(N4CCN(CC)CC4)cc(C)c3c2)CC1	inactive
CCN1CCc2c(sc(NC(=O)c3ccc(C(=O)c4ccccc4)cc3)c2C(N)=O)C1	inactive
CCOC(=O)c1[nH]c2cc3c(cc2c1CCCN1C(=O)c2ccccc2C1=O)OCCO3	inactive
COc1cccc(-c2nc(NCCN3CCOCC3)c3ccccc3n2)c1O	inactive
COc1ccc(-c2nc(C(=O)NCCCN3CCOCC3)cc3c2[nH]c2ccccc23)cc1OC	inactive
CN(C)CCCNc1nc(-c2ccccc2)nc2ccccc12	inactive
CCN1CCc2c(sc(NC(=O)c3ccc(S(=O)(=O)N4CCOCC4)cc3)c2C(=O)OC)C1	inactive
C=CCN1C(=O)C(C)(C)Nc2ccccc21	inactive
COc1cccc2c1-c1c(O)cccc1C2=O	inactive
OCCN1CCN(c2nc(-c3ccccc3O)nc3ccccc23)CC1	inactive
CN1CCN(c2ccc(Nc3ccnc4cc(Cl)ccc34)cc2)CC1	inactive
Clc1ccc2[nH]c3c(NCCCN4CCOCC4)ncnc3c2c1	inactive
COc1ccccc1C1=NOC(Cn2c(NCCCO)nc3c2c(=O)n(C)c(=O)n3C)C1 (stereo not given)	inactive

Compound	outcome
Cc1ccc(-c2nc(C(=O)NCCCN(C)C)cc3c2[nH]c2ccccc23)cc1	inactive
CCNC1CCC(Nc2ccnc3cc(Cl)ccc23)CC1 (stereo not given)	inactive
CCN(CC)CCn1c2ccc(Cl)cc2c2nc(C)sc21	inactive
Cc1cc(C)c2c(N)c3ccccc3nc2n1	inactive
COc1cc2sc3cc(NCC[C@@H]4CCCN4C)ccc3c(=O)c2cc1OC	inactive
O=C(Nc1ccc2c(c1)OCO2)c1cc(-c2ccncc2)nc2ccccc12	inactive
Cc1cccn2c(=O)c3cc(C#N)c(=O)n(CCCN4CCOCC4)c3nc12	inactive
CCOC(=O)c1cnc2c(CC)cccc2c1NCCCN1CCOCC1	inactive
COc1cc(-c2cnc3c(NC=O)cc(-c4cccc(C(=O)NCCN(C)C)c4)cn23)cc(OC)c1OC	inactive
OCCN1CCN(c2ncnc3sc(-c4ccccc4)cc23)CC1	inactive
CCOC(=O)c1cnc2ccc(OCC)cc2c1NCCCN1CCOCC1	inactive
CCN(CC)CCCNC(=O)c1ccc2c3n(nc2c1)-c1ccc(Cl)cc1CO3	inactive
CCN(CC)CCCNc1nc2ccccc2c2nc(-c3ccncc3)nn12	inactive
CCN(CC)CCNC(=O)c1cc2c(=O)n(C)c3ccccc3c2s1	inactive
CN(C)CCCN1C(=O)c2cccc3cccc(c23)C1=O	inactive
CCN1CCN(CCCNC(=O)c2cc3c(=O)[nH]c4ccccc4c3s2)CC1	inactive
CCOC(=O)C1C(=O)NC(N2CCN(c3ccccc3)CC2)=NC1c1ccco1 (stereo not given)	inactive
CC(=O)Nc1cc(-c2ccc(N3CCN(C)CC3)cc2)cn2c(-c3cccc(C(C)=O)c3)cnc12	inactive
CN(C)CCCNc1nc2cc(-c3ccc(C(=O)N4CCN(C)CC4)cc3)sc2c(=O)n1C	inactive
Cc1cccc(-c2cc(N3CCCN(C)CC3)n3nccc3n2)c1	inactive
